Measured values as given in the supplement of paper PMC10849652.
Of roughly 8,800 targets only a part is listed; those with a hit were picked by preference. About 0.5% of all pairs of compound and target were hits. Values without a mark were called inactive.

Experiments:
Assay in all cases: log2 fold change, soluble protein after heating vs DMSO (PISA); higher = thermal stabilisation; K562 lysate, 10 uM; active = over 0.2 and 3.5 SD of the protein, either way, in both replicates (recomputed)
Tubastatin A = compound: CN1CCc2c(c3ccccc3n2Cc2ccc(C(=O)NO)cc2)C1 [Tubastatin A]
Summary of the method: (§1)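 K562 pellets were dounce-homogenised in PBS pH 7.4 with 1 mM MgCl2, and the crude extract at 1 mg/mL protein was treated with 10 μM compound for 30 min. Aliquots were heated for 3 min across 48°C-58°C, pooled, and brought to 0.5% NP-40 at 4°C; soluble protein was the supernatant after 21,000xg for 90 min. Soluble protein was quantified by TMTpro 16plex LC-MS/MS with channel sums equalised, and reported as log2 fold change in thermal stability against DMSO controls, with values from duplicates.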

[1] = compound: CNC(=O)C1=CC=CC=C1NC2=NC(=NC=C2Cl)NC3=C(C=C(C=C3)N4CCOCC4)OC
Summary of the method: as §1

defactinib = compound: CNC(=O)c1ccc(Nc2ncc(C(F)(F)F)c(NCc3nccnc3N(C)S(C)(=O)=O)n2)cc1 [defactinib]
Summary of the method: as §1

[2] = compound: CNc1nc(-c2ccc3c(N)n[nH]c3c2)cc(N2C[C@@H](C(=O)NC3CCCCC3)CC[C@H]2C)n1
Summary of the method: as §1

encorafenib = compound: COC(=O)N[C@@H](C)CNc1nccc(-c2cn(C(C)C)nc2-c2cc(Cl)cc(NS(C)(=O)=O)c2F)n1 [encorafenib]
Summary of the method: as §1

[3] = compound: COC(=O)[C@H](CCSC)NC(=O)C1=C(C=C(C=C1)NC[C@H](CS)N)C2=CC=CC=C2
Summary of the method: as §1

alisertib = compound: COc1cc(Nc2ncc3c(n2)-c2ccc(Cl)cc2C(c2c(F)cccc2OC)=NC3)ccc1C(=O)O [alisertib]
Summary of the method: as §1

[4] = compound: COc1cc2nc(-c3cc(F)ccc3O)nc(N[C@@H]3CNC[C@H]3C(C)(C)O)c2cc1OC
Summary of the method: as §1

gefitinib = compound: COc1cc2ncnc(Nc3ccc(F)c(Cl)c3)c2cc1OCCCN1CCOCC1 [gefitinib]
Summary of the method: as §1

lapatinib = compound: CS(=O)(=O)CCNCc1ccc(-c2ccc3ncnc(Nc4ccc(OCc5cccc(F)c5)c(Cl)c4)c3c2)o1 [lapatinib]
Summary of the method: as §1

pictilisib = compound: CS(=O)(=O)N1CCN(Cc2cc3nc(-c4cccc5[nH]ncc45)nc(N4CCOCC4)c3s2)CC1 [pictilisib]
Summary of the method: as §1

crizotinib = compound: C[C@@H](Oc1cc(-c2cnn(C3CCNCC3)c2)cnc1N)c1c(Cl)ccc(F)c1Cl [crizotinib]
Summary of the method: as §1

duvelisib = compound: C[C@H](Nc1ncnc2nc[nH]c12)c1cc2cccc(Cl)c2c(=O)n1-c1ccccc1 [duvelisib]
Summary of the method: as §1

tozasertib = compound: Cc1cc(Nc2cc(N3CCN(C)CC3)nc(Sc3ccc(NC(=O)C4CC4)cc3)n2)n[nH]1 [tozasertib]
Summary of the method: as §1

doramapimod = compound: Cc1ccc(-n2nc(C(C)(C)C)cc2NC(=O)Nc2ccc(OCCN3CCOCC3)c3ccccc23)cc1 [doramapimod]
Summary of the method: as §1

bafetinib = compound: Cc1ccc(NC(=O)c2ccc(CN3CC[C@H](N(C)C)C3)c(C(F)(F)F)c2)cc1Nc1nccc(-c2cncnc2)n1 [bafetinib]
Summary of the method: as §1

alvocidib = compound: CN1CC[C@H](c2c(O)cc(O)c3c(=O)cc(-c4ccccc4Cl)oc23)[C@H](O)C1 [alvocidib]
Summary of the method: as §1

[5] = compound: C[C@H](C1=CC=C(C=C1)C(=O)NC2=C3C=CNC3=NC=C2)N
Summary of the method: as §1

gandotinib = compound: Cc1cc(Nc2cc(CN3CCOCC3)c3nc(C)c(Cc4ccc(Cl)cc4F)n3n2)n[nH]1 [gandotinib]
Summary of the method: as §1

[6] = compound: Cc1cccc(CC(=O)N2CCc3c2ccc(-c2cn(C)c4ncnc(N)c24)c3F)n1
Summary of the method: as §1

UniProt Q9NZJ5, sequence (Q9NZJ5 whole entry, looked up): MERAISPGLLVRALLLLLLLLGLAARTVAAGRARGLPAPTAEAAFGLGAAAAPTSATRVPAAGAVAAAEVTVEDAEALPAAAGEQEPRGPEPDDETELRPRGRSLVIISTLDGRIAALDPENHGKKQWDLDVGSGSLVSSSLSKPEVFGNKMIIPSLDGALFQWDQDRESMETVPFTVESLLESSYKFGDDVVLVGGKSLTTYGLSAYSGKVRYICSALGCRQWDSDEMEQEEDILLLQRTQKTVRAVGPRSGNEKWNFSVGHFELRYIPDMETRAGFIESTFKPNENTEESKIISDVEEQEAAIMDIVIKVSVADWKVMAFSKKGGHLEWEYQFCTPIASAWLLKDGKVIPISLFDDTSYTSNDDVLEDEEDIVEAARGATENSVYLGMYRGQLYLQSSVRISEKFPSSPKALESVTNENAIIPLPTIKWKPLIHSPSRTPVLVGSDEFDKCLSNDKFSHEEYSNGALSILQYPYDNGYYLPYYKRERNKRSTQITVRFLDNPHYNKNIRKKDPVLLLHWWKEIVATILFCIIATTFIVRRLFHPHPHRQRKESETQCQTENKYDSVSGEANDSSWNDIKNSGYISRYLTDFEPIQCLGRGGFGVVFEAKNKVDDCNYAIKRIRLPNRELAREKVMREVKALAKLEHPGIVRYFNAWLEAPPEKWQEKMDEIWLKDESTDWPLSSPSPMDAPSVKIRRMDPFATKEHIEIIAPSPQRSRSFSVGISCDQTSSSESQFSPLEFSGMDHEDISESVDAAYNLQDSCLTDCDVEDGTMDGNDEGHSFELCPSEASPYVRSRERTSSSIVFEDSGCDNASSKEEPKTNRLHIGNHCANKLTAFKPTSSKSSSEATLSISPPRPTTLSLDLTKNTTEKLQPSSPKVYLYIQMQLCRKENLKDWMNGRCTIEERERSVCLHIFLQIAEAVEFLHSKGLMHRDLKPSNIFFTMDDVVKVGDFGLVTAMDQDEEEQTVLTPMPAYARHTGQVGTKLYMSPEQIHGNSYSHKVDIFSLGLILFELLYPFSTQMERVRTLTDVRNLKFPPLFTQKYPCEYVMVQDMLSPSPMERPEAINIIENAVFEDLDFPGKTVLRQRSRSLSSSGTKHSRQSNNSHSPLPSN
UniProt Q9Y2H6, sequence (Q9Y2H6 whole entry, looked up): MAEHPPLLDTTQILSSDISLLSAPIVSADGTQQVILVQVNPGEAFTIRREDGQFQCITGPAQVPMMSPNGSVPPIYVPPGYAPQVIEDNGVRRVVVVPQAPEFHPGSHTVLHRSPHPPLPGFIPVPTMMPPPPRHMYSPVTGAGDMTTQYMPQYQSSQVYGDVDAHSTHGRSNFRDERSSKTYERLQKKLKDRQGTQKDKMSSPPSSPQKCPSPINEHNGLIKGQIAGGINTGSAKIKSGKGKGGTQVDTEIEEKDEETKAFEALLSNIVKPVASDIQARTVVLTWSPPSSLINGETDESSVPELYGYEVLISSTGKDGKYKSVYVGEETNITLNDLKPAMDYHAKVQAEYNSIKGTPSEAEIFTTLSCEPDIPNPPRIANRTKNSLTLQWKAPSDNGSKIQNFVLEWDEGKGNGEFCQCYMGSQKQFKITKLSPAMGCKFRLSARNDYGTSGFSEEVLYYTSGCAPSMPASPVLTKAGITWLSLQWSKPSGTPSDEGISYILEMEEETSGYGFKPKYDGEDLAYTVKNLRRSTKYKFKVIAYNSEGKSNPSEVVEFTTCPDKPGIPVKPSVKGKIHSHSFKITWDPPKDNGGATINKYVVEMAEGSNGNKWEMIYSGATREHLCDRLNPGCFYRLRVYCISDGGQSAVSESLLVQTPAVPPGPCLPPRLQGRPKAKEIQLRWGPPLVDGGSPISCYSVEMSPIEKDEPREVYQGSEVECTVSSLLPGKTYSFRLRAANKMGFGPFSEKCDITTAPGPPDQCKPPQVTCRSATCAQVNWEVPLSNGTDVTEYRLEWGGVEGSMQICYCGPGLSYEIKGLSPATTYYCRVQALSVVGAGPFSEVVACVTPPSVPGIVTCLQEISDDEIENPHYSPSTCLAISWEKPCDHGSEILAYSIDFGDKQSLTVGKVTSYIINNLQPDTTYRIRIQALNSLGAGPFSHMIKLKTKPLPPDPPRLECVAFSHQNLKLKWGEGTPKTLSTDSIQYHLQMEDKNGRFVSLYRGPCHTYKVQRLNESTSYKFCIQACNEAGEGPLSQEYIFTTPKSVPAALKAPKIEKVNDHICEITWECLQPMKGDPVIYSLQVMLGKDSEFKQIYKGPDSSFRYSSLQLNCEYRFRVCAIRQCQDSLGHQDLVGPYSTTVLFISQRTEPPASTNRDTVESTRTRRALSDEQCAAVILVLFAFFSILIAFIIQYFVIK
UniProt P58012, sequence (P58012 whole entry, looked up): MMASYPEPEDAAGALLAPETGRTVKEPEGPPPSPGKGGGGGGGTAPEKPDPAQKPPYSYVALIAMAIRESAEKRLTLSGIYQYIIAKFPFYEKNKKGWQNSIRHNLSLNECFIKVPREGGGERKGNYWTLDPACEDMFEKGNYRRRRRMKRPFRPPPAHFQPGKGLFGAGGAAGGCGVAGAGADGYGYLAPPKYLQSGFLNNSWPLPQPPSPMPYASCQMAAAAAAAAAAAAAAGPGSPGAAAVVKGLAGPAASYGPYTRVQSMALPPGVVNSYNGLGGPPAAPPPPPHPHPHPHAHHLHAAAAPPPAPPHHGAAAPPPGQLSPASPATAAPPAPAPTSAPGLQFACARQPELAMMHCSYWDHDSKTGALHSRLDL
UniProt Q9HCG7, sequence (Q9HCG7 whole entry, looked up): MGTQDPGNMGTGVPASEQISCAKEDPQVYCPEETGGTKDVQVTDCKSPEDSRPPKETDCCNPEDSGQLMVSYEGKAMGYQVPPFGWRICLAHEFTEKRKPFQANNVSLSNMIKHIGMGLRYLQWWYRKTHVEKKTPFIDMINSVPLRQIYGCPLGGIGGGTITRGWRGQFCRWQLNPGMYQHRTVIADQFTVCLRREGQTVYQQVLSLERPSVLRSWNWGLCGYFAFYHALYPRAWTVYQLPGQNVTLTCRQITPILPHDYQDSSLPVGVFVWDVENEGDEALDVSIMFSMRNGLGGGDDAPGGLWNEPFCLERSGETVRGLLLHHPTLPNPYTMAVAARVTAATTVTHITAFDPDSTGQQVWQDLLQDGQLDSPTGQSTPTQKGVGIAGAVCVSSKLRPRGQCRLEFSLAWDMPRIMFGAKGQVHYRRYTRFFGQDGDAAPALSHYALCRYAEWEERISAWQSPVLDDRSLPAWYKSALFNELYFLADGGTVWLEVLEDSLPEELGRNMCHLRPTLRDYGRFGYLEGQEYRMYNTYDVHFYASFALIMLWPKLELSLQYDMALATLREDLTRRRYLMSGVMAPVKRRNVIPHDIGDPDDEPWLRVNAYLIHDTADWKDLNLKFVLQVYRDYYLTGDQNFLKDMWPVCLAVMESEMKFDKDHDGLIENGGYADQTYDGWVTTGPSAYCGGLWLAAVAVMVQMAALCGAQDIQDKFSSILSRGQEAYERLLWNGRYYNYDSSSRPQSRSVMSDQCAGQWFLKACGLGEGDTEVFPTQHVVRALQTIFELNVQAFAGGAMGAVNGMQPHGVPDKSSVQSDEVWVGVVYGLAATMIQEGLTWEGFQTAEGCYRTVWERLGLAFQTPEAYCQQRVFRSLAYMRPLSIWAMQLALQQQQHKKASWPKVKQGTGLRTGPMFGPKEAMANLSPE
UniProt P02774, sequence (P02774 whole entry, looked up): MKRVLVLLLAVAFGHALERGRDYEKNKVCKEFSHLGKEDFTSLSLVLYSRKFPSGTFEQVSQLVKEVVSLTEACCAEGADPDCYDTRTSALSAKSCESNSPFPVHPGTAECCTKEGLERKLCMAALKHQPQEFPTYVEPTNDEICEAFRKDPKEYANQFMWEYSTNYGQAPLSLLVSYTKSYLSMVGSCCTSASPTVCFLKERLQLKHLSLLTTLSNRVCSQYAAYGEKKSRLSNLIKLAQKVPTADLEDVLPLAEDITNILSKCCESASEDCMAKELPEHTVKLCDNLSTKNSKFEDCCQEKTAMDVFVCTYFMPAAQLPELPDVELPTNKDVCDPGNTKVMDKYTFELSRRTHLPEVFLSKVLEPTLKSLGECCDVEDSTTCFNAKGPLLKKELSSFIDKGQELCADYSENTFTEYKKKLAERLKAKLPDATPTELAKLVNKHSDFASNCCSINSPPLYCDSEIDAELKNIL
UniProt Q8TF64, sequence (Q8TF64 whole entry, looked up): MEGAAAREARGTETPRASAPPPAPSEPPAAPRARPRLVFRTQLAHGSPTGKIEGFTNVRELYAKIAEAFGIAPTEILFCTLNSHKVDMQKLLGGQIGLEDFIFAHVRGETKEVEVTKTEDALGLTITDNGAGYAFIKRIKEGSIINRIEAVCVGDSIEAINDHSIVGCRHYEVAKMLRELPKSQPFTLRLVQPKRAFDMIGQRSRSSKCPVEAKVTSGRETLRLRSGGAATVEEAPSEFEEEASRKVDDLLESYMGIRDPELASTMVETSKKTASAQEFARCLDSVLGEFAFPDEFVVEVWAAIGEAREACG
UniProt Q96PZ2, sequence (Q96PZ2 whole entry, looked up): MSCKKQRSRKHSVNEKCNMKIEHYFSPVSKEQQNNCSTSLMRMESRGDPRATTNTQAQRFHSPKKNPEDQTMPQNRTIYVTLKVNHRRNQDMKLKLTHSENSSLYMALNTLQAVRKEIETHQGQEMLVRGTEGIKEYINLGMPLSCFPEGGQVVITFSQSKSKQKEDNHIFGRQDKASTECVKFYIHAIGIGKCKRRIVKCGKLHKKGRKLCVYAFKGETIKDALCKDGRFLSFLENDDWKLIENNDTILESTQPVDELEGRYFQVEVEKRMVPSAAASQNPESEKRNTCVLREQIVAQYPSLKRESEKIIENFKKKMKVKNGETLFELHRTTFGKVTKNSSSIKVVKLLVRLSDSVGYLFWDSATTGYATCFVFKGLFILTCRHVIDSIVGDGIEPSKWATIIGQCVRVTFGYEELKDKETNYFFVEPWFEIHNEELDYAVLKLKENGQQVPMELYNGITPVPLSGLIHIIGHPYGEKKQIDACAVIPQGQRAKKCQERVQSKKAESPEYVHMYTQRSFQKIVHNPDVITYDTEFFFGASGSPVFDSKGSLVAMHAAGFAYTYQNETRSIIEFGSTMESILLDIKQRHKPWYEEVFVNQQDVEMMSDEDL

Target	log2 fold change (Tubastatin A)	log2 fold change [1]	log2 fold change (defactinib)	log2 fold change [2]	log2 fold change (encorafenib)	log2 fold change [3]	log2 fold change (alisertib)	log2 fold change [4]	log2 fold change (gefitinib)	log2 fold change (lapatinib)	log2 fold change (pictilisib)	log2 fold change (crizotinib)	log2 fold change (duvelisib)	log2 fold change (tozasertib)	log2 fold change (doramapimod)	log2 fold change (bafetinib)	log2 fold change (alvocidib)	log2 fold change [5]	log2 fold change (gandotinib)	log2 fold change [6]
EIF2B4 (UniProt Q9UI10)	0.006	-0.004	0.03	-0.058	0.114	-0.1	-0.039	-0.008	0.074	-0.003	0.038	-0.057	-0.032	-0.314 (active)	-0.019	-0.04	–	–	–	–
DST isoform 3 (UniProt Q03001)	–	-0.061	–	–	0.008	-0.004	–	–	–	–	0.049	–	–	-0.056	–	-0.118	0.386	1.39 (active)	-0.243	-0.224
EPB41 isoform 4 (UniProt P11171)	0.012	-0.089	–	–	–	–	-0.09	-0.153	-0.096	0.014	–	-0.038	–	–	0.046	–	-0.014	0.012	-0.004	-0.024
FNDC3A (UniProt Q9Y2H6)	-0.237	0.014	–	–	–	–	-0.141	–	-0.214	–	–	0.036	–	–	0.143	–	-0.017	-0.808 (active)	0.42	0.126
FBXO45 (UniProt P0C2W1)	-0.162	-0.035	-0.009	–	-0.062	-0.035	0.003	0.02	-0.002	-0.067	-0.034	-0.123	–	0.115	0.017	-0.272	-0.047	-0.081	-0.031	0.091
GIPC3 (UniProt Q8TF64)	-0.071	0.055	–	-0.157	0.028	0.05	-0.194	0.008	0.073	0.157	-0.055	-0.103	0.05	-0.097	0	-0.035	-0.108	-0.033	0.124	0.083
FAT2 (UniProt Q9NYQ8)	-0.083	-0.123	-0.034	–	-0.092	0.104	-0.023	0.043	0.013	-0.027	-0.015	-0.512	–	0.055	-0.094	-0.244	-0.214	-0.366	0.182	0.407
EID1 (UniProt Q9Y6B2)	-0.004	0.036	–	0.046	-0.057	0.072	-0.067	–	0.022	–	–	–	0.604 (active)	-0.043	–	–	-0.061	-0.02	0.108	0.069
EXO5 (UniProt Q9H790)	0.018	0.068	–	–	–	–	–	–	–	–	-0.43 (active)	-0.113	–	–	0.061	-0.261	–	–	–	–
EIF3I (UniProt Q5TFK1)	–	–	–	–	–	–	0.159	0.613	0.233	-0.063	–	–	–	–	–	–	0.053	0.137	0.052	0.112
FOXL2 (UniProt P58012)	-0.049	0.031	–	0.005	0.079	0.138	–	0.015	–	-0.25	0.091	–	0.094	-0.092	–	-0.703 (active)	–	–	–	–
DUSP22 isoform 2 (UniProt Q9NRW4)	-0.079	-0.066	-0.085	0.043	–	–	0.18	-0.11	-0.101	0.031	-0.082	–	0.038	–	–	0.018	0.034	-0.058	0.03	0.037
GC isoform 3 (UniProt P02774)	0.087	–	-0.003	0.244	-0.018	-0.049	–	–	–	–	–	0.029	0.133	-0.004	-0.081	–	0.105	0.173	-0.025	-0.075
GBA2 (UniProt Q9HCG7)	-0.032	0.073	–	-0.098	-0.052	0.079	-0.004	0.013	0.2	-0.062	-0.012	0.014	0.06	-0.138	0.055	-0.199	-0.046	-0.094	-0.009	0.054
FAM111A (UniProt Q96PZ2)	-0.083	0.022	0.053	-0.119	-0.074	-0.11	–	-0.091	–	0.223	–	-0.01	0.03	-0.02	-0.163	–	–	–	–	–
FAM204A (UniProt Q9H8W3)	-0.036	0.018	0.146	–	–	–	–	–	–	–	–	-0.053	–	–	0.154	–	-0.139	0.412	0.045	-0.077
FAT1 (UniProt Q14517)	0.18	0	–	–	0.029	0.047	–	0.094	–	-0.129	–	-0.109	–	-0.139	0.475	–	-0.14	0.079	0.027	0.072
ESRRB isoform 1 (UniProt O95718)	-0.269	-0.011	–	–	–	–	–	–	–	–	0.05	–	–	–	–	0.028	0.233	0.438	-0.437	-0.308
EIF2AK3 (UniProt Q9NZJ5)	-0.369	0.28	–	0.104	–	–	-0.128	-0.197	0.001	0.3	–	–	-0.122	–	–	–	0.281	-0.051	-0.212	1.48 (active)
EPS8L2 (UniProt Q9H6S3)	0.078	-0.016	–	0.031	0.096	-0.037	0.01	-0.036	-0.149	0.044	-0.03	-0.012	-0.086	-0.258	-0.046	-0.101	-0.009	-0.068	0.061	0.207
ERG28 (UniProt Q9UKR5)	–	–	–	-0.037	0.055	-0.062	–	-0.024	–	0.008	0.049	–	0.014	-0.11	–	0.041	0.304	0.593 (active)	-0.349	-0.392
EHHADH (UniProt Q08426)	0.039	-0.024	–	0.101	0.035	-0.426	0.065	-0.005	0.012	-0.037	0.143	-0.001	0.051	0.045	0.048	0.06	0.013	0.016	-0.117	0
GAA (UniProt P10253)	0.098	-0.047	-0.513 (active)	–	0.097	-0.15	-0.117	0.089	-0.043	0.083	0.034	-0.098	–	-0.027	-0.099	0.081	-0.006	-0.018	0.04	-0.04
EPB41, A0A2R8Y783	–	–	0.05	-0.13	-0.523	0.118	–	0.029	–	-0.063	0.04	–	-0.089	0.061	–	0.04	-0.248	0.121	-0.066	-0.006
EVI5L isoform 2 (UniProt Q96CN4)	–	–	–	–	–	–	–	–	–	–	–	–	–	–	–	–	-0.293	0.022	0.062	0.049
GART (UniProt C9JZG2)	0.018	–	–	–	0.038	0.088	0.121	-0.056	0.281	-0.131	0.019	-0.245	–	0.037	0.166	0.026	-0.071	-0.371	0.02	0.19
